Results: PubChem BioAssay (EPA / NIEHS)
Records with an inconclusive call do not appear. The source holds several records for some structures; these can differ, active in one and inactive in another. Activity calls are given as the source filed them. The calls were made as follows, unless noted: active = hit-call score of the fitted dose curve at least 0.9, where 1 is the maximum; inactive = score below 0.9.

How the values were obtained:
[1] = molecular target: Glucocorticoid receptor (Homo sapiens) (UniProt P04150); assay: ATG_GR_TRANS: Attagene TRANS-FACTORIAL HepG2 Assay for human Glucocorticoid Receptor (GR) (AID 2282978; active = hit-call score of the fitted dose curve at least 0.9, where 1 is the maximum;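 also: activators score as hits since higher reporter transcript over DMSO is fitted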); settings: HepG2 Attagene TRANS GR reporter, mRNA transcription
Sequence of Glucocorticoid receptor (Homo sapiens) (P04150 whole entry, looked up, the tested form may be a part): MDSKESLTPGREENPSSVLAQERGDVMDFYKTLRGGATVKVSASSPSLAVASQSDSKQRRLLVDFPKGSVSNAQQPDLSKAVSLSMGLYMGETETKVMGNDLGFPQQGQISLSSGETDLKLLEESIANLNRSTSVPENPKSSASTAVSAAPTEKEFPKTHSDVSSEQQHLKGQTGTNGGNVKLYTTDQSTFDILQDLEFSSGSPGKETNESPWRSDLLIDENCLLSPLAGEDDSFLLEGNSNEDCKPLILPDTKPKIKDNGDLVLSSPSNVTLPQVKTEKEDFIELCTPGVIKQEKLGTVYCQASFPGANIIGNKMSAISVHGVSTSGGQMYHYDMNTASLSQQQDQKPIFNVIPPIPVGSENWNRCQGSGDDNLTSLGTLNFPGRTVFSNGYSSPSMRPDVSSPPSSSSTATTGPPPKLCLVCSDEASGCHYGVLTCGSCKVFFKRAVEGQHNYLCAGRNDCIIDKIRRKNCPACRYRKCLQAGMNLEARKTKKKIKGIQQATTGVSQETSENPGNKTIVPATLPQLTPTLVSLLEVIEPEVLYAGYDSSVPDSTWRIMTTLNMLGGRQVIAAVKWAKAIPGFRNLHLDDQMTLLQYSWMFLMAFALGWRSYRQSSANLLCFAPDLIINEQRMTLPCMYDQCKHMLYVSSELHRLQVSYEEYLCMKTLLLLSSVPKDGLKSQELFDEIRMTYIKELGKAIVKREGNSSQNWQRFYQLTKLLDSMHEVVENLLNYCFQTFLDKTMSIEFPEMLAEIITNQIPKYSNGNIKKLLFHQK
In short: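 Exogenous NR-GAL4 fusion activity was assessed through induced GAL4-UAS reporter transcripts in transfected human HepG2 cells, quantified after 24 h by RT-PCR and fluorescent capillary electrophoresis with DMSO as baseline.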

[2] = molecular target: Bile acid receptor (Homo sapiens) (UniProt Q96RI1); assay: ATG_FXR_TRANS: Attagene TRANS-FACTORIAL HepG2 Assay for Farnesoid X Receptor (FXR) (AID 2282979; active = hit-call score of the fitted dose curve at least 0.9, where 1 is the maximum;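 also: hits raise reporter mRNA above DMSO so AC50 marks FXR activation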); settings: HepG2 Attagene TRANS FXR-GAL4 reporter transcription
Sequence of Bile acid receptor (Homo sapiens) (Q96RI1 whole entry, looked up, the tested form may be a part): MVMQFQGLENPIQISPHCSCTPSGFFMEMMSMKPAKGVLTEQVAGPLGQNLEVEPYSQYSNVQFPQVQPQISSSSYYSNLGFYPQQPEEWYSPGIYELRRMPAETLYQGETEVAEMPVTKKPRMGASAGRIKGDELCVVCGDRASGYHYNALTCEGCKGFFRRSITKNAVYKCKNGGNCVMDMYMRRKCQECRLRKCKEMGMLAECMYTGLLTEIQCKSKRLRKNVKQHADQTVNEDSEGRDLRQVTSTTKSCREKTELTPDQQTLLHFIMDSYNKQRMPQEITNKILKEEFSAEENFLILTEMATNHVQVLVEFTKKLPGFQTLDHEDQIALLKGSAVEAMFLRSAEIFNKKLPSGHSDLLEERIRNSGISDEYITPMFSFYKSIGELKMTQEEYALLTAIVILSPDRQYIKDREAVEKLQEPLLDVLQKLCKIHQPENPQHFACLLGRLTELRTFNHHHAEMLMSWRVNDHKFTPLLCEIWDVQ
In short: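 Read-out: fluorescent reporter transcripts quantified by capillary electrophoresis after RT-PCR of total RNA. Source cells were HepG2 transiently carrying chimeric NR-GAL4 plus GAL4-UAS reporter units, dosed 24 h. Activity fitted upward relative to DMSO baseline.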

[3] = molecular target: Oxysterols receptor LXR-alpha (Homo sapiens) (UniProt Q13133); assay: ATG_LXRa_TRANS: Attagene TRANS-FACTORIAL HepG2 Assay for human Liver X Receptor alpha (LXRa) (AID 2282980; active = hit-call score of the fitted dose curve at least 0.9, where 1 is the maximum); settings: HepG2 Attagene TRANS reporter, LXRa transactivation
Sequence of Oxysterols receptor LXR-alpha (Homo sapiens) (Q13133 whole entry, looked up, the tested form may be a part): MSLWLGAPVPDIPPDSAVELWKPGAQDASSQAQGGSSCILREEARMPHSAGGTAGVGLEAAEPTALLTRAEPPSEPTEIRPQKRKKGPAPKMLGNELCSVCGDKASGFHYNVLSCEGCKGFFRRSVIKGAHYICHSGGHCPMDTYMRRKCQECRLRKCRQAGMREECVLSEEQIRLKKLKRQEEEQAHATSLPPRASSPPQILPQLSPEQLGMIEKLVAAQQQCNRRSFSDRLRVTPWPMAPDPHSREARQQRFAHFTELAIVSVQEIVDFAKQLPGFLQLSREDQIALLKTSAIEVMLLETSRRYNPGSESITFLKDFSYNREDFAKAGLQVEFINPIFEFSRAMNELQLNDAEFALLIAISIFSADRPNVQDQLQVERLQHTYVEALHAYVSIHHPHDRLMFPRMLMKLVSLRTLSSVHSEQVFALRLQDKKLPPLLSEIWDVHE
In short: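 Read-out: reporter transcript levels by RT-PCR plus capillary electrophoresis, fluorescence intensity. Transiently transfected HepG2, exogenous NR-GAL4 chimera, GAL4-UAS reporters; 24 h compound exposure. Activity = increase over DMSO negative control.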

[4] = molecular target: Oxysterols receptor LXR-beta (Homo sapiens) (UniProt P55055); assay: ATG_LXRb_TRANS: Attagene TRANS-FACTORIAL HepG2 Assay for human Liver X Receptor beta (LXRb) (AID 2282981; active = hit-call score of the fitted dose curve at least 0.9, where 1 is the maximum); settings: HepG2 Attagene TRANS GAL4-LXRb reporter, mRNA
Sequence of Oxysterols receptor LXR-beta (Homo sapiens) (P55055 whole entry, looked up, the tested form may be a part): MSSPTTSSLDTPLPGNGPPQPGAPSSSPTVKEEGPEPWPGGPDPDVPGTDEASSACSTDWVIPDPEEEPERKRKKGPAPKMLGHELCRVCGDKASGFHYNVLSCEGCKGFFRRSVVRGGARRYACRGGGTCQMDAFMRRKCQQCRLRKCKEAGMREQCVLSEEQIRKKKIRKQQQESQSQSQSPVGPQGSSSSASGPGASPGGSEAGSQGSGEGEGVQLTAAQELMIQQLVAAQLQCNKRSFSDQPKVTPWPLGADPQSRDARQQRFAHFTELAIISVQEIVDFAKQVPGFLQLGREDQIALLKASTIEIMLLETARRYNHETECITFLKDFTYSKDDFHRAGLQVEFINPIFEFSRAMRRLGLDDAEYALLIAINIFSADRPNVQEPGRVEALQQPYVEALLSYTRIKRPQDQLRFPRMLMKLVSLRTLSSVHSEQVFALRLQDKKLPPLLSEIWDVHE
In short: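 HepG2 cells transiently transfected with multiple reporter transcription units carrying chimeric NR-Gal4 proteins acting on GAL4-UAS reporters; compound exposure 24 h. Reporter mRNA quantified by RT-PCR, 6-FAM labelling, HpaI digestion and capillary electrophoresis; gain of signal versus DMSO.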

[5] = molecular target: Hepatocyte nuclear factor 4-alpha (Homo sapiens) (UniProt P41235); assay: ATG_HNF4a_TRANS: Attagene TRANS-FACTORIAL HepG2 Assay for human Hepatocyte Nuclear Factor 4 alpha (HNF4a) (AID 2282982; active = hit-call score of the fitted dose curve at least 0.9, where 1 is the maximum); settings: HepG2 HNF4a transactivation reporter, mRNA readout
In short: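 HepG2 cells transiently transfected with multiplexed GAL4-UAS reporter units responsive to chimeric NR-GAL4 proteins; compound exposure 24 h. Reporter mRNA quantified by RT-PCR, 6-FAM labelling, HpaI digestion and capillary electrophoresis; gain of signal versus DMSO baseline.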

[6] = ATG_M_06_TRANS: Attagene TRANS-FACTORIAL HepG2 Assay for M06 Transcription Factor (Internal Marker) (AID 2282983; active = hit-call score of the fitted dose curve at least 0.9, where 1 is the maximum); settings: HepG2 Attagene TRANS M06 internal marker reporter
In short: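 After a 24 h chemical treatment of transfected HepG2, RNA underwent DNase I treatment, reverse transcription and reporter-specific PCR; labelled, HpaI-digested products were sized by capillary electrophoresis. Signal increase relative to DMSO defined activity.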

[7] = ATG_M_32_TRANS: Attagene TRANS-FACTORIAL HepG2 Assay for M32 Transcription Factor (Internal Marker) (AID 2282984; active = hit-call score of the fitted dose curve at least 0.9, where 1 is the maximum;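 also: transcript level of a background control reporter unit measured by RT-PCR and capillary electrophoresis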); settings: HepG2 Attagene TRANS M32 internal marker reporter
In short: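 HepG2 cells transiently transfected with multiple GAL4-UAS reporter transcription units, dosed for 24 hours; reporter mRNA quantified by RT-PCR, 6-FAM primer extension, HpaI digestion and capillary electrophoresis. Gain-of-signal fitted versus DMSO baseline; internal background-control marker.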

[8] = molecular target: Transcriptional activator Myb (Homo sapiens) (UniProt P10242); assay: ATG_Myb_CIS: Attagene CIS-FACTORIAL HepG2 Assay for human Myeloblastosis (Myb) Proto-Oncogene Transcription Factor (AID 2282986); settings: HepG2 Attagene CIS-FACTORIAL Myb reporter transcription; actives raise or lower the signal
Sequence of Transcriptional activator Myb (Homo sapiens) (P10242 whole entry, looked up): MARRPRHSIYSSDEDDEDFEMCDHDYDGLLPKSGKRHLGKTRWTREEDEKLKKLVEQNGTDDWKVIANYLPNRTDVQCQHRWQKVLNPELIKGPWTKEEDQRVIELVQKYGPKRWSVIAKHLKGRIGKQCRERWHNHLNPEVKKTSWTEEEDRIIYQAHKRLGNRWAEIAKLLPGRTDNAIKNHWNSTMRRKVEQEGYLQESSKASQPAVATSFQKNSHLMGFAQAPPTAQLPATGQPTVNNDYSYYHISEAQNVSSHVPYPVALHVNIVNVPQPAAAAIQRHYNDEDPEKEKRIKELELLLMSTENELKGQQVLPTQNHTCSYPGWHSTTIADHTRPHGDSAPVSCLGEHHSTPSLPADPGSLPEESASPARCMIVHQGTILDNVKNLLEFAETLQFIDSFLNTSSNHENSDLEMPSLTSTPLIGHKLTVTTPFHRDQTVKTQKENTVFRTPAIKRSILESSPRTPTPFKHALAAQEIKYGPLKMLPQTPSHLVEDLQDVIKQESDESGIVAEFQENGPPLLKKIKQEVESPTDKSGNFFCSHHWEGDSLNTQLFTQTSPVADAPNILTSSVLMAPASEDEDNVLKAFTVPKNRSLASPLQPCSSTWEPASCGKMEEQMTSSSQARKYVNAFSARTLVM
In short: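 In this HepG2 transient-transfection format, cis-regulated reporter mRNA is quantified 24 h post-dosing by RT-PCR with capillary electrophoresis, fitted bidirectionally to DMSO baseline.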

[9] = molecular target: Nuclear respiratory factor 1 (Homo sapiens) (UniProt Q16656); assay: ATG_NRF1_CIS: Attagene CIS-FACTORIAL HepG2 Assay for human Nuclear Respiratory Factor 1 (NRF1) Orphan Gene (AID 2282987); settings: HepG2 NRF1 cis-element reporter, Attagene multiplex; actives raise or lower the signal
Sequence of Nuclear respiratory factor 1 (Homo sapiens) (Q16656 whole entry, looked up): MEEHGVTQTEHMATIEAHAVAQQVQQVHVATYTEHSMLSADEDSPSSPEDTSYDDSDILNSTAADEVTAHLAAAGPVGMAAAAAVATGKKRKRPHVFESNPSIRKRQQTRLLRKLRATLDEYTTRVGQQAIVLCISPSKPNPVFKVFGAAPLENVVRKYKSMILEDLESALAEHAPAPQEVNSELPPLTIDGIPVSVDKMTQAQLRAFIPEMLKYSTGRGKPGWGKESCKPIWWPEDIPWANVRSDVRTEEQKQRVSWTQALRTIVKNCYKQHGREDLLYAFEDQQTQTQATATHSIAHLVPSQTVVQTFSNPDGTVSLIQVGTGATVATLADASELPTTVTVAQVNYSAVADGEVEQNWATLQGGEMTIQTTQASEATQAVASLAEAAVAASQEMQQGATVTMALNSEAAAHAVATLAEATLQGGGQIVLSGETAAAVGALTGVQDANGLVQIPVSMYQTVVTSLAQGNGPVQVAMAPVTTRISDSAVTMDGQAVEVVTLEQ
In short: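 Using DMSO as baseline, gain- or loss-of-signal was fitted for reporter mRNA levels in HepG2 cells transiently transfected with cis-regulated reporter units. Samples were taken 24 h after dosing and read by RT-PCR with capillary electrophoresis.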

[10] = ATG_NFI_CIS: Attagene CIS-FACTORIAL HepG2 Assay for human Nuclear Factor I (NFI) (AID 2282989); settings: HepG2 cis-regulatory reporter, NFI response element transcription; actives raise or lower the signal
In short: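 Reporter transcripts were measured by RT-PCR with fluorescent primer extension and capillary electrophoresis 24 h post-treatment. HepG2 cells carried transiently transfected cis-regulated reporter constructs reporting endogenous factor activity; gain or loss fitted against DMSO baseline.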

[11] = molecular target: Myc proto-oncogene protein (Homo sapiens) (UniProt P01106); assay: ATG_Myc_CIS: Attagene CIS-FACTORIAL HepG2 Assay for human Myelocytomatosis (Myc) Proto-Oncogene Transcription Factor (AID 2282990); settings: HepG2, Attagene cis-reporter transcription factor activity; actives raise or lower the signal
Sequence of Myc proto-oncogene protein (Homo sapiens) (P01106 whole entry, looked up): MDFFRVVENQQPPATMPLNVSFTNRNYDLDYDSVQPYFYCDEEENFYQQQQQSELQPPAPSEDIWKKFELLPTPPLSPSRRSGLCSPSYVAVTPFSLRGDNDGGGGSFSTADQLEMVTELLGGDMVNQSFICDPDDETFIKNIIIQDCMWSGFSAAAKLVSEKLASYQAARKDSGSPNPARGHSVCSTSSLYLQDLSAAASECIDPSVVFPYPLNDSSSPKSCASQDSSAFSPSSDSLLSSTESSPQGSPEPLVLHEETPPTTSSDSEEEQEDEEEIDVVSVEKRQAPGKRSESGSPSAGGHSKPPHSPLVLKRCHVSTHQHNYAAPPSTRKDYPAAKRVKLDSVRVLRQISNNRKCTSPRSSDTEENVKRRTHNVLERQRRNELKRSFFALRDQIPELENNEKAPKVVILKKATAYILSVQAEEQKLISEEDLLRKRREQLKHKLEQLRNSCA
In short: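 DMSO-normalised, bidirectionally fitted reporter mRNA signal. HepG2 cells transfected with cis reporter constructs, treated 24 h; transcripts detected by RT-PCR, 6-FAM primer extension and CE.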

[12] = ATG_NF_kB_CIS: Attagene CIS-FACTORIAL HepG2 Assay for human Nuclear Factor Kappa B (NF-kB) (AID 2282991); settings: HepG2 Attagene cis-factorial NF-kB reporter mRNA; actives raise or lower the signal
In short: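 Endpoint from a 52-component multiplexed HepG2 reporter panel: cis-regulated transcription units transiently transfected, 24 h dosing, reporter mRNA quantified by RT-PCR and capillary electrophoresis, scored as increase or decrease against DMSO.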

[13] = ATG_Oct_MLP_CIS: Attagene CIS-FACTORIAL HepG2 Assay for human Octamer-Binding Transcription Factor (Oct) (AID 2282993); settings: HepG2 Attagene cis-factorial Oct reporter, mRNA; actives raise or lower the signal
In short: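 Readout is reporter transcript level from RT-PCR with fluorescent primer extension and capillary electrophoresis, fitted in both directions against DMSO. Transfected HepG2 reporter units report endogenous factor activity after 24 h dosing.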

[14] = molecular target: Cellular tumor antigen p53 (Homo sapiens) (UniProt P04637); assay: ATG_p53_CIS: Attagene CIS-FACTORIAL HepG2 Assay for human p53 Transcription Factor (AID 2282994); settings: HepG2 p53 cis-element reporter, Attagene mRNA; actives raise or lower the signal
Sequence of Cellular tumor antigen p53 (Homo sapiens) (P04637 whole entry, looked up): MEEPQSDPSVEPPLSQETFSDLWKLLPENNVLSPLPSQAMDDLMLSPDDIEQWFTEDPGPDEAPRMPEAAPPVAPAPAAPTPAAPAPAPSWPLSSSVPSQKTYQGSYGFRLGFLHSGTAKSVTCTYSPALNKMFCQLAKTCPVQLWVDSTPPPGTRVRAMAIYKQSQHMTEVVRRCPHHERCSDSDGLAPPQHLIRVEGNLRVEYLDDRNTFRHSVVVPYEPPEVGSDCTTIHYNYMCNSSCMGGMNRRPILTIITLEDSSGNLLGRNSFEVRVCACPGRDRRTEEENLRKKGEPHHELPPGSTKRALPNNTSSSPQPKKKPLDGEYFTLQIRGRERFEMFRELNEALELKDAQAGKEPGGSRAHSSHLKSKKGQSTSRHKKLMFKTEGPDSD
In short: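 Using HepG2 hepatoma cells carrying cis-acting multiplexed reporters, mRNA induction is detected after a 24 h exposure. Gain- and loss-of-signal responses are fitted relative to DMSO-treated cells.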

[15] = BSK_3C_TissueFactor: BioMAP Diversity Plus: 3C Assay for Tissue Factor Biomarker Activity (AID 2282997); settings: BioMAP 3C HUVEC, tissue factor biomarker readout; actives raise or lower the signal
In short: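 Human vascular primary cells (umbilical vein endothelium) received test chemical; Tissue Factor was determined by ELISA at 24 h, and both gain and loss of signal versus DMSO were fitted.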

[16] = BSK_3C_uPAR: BioMAP Diversity Plus: 3C Assay for Urokinase-type plasminogen activator receptor (uPAR) Biomarker Activity (AID 2282998); settings: BioMAP 3C HUVEC, uPAR biomarker ELISA; actives raise or lower the signal
In short: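 Cell-surface uPAR on HUVEC (3C system) read by ELISA at 24 h post-treatment, with DMSO as baseline and fitting in both directions. Parallel cultures stained with SRB to flag overt cytotoxicity.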

[17] = BSK_3C_VCAM1: BioMAP Diversity Plus: 3C Assay for Vascular cell adhesion molecule 1 (VCAM1) Biomarker Activity (AID 2282999); settings: BioMAP 3C HUVEC, VCAM1 ELISA, cytokine-stimulated; actives raise or lower the signal
In short: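 Human umbilical vein endothelial cells were dosed with compound for 24 h, after which cell-surface VCAM-1 was quantified by ELISA. Bidirectional curve fitting used DMSO as negative control and activity baseline.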

[18] = ATG_NRF2_ARE_CIS: Attagene CIS-FACTORIAL HepG2 Assay for human Nuclear Factor Erythroid 2 Related Factor 2 (NFR2) response to Antioxidant Response Elements (ARE) (AID 2282992); settings: HepG2 Attagene ARE/NRF2 reporter, transcription factor activity; actives raise or lower the signal;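 as to AC50: reporter mRNA level measured by RT-PCR and capillary electrophoresis fluorescence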
In short: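 Cis-factorial assay: transfected HepG2 reporter library, 24 h dosing, mRNA readout via RT-PCR/CE; DMSO-referenced bidirectional analysis.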

[19] = molecular target: Nuclear receptor subfamily 4 group A member 2 (Homo sapiens) (UniProt P43354); assay: ATG_NURR1_TRANS: Attagene TRANS-FACTORIAL HepG2 Assay for human Nuclear Receptor Related Protein 1 (NURR1) (AID 2282985; active = hit-call score of the fitted dose curve at least 0.9, where 1 is the maximum); settings: HepG2 Attagene TRANS reporter, mRNA readout
Sequence of Nuclear receptor subfamily 4 group A member 2 (Homo sapiens) (P43354 whole entry, looked up, the tested form may be a part): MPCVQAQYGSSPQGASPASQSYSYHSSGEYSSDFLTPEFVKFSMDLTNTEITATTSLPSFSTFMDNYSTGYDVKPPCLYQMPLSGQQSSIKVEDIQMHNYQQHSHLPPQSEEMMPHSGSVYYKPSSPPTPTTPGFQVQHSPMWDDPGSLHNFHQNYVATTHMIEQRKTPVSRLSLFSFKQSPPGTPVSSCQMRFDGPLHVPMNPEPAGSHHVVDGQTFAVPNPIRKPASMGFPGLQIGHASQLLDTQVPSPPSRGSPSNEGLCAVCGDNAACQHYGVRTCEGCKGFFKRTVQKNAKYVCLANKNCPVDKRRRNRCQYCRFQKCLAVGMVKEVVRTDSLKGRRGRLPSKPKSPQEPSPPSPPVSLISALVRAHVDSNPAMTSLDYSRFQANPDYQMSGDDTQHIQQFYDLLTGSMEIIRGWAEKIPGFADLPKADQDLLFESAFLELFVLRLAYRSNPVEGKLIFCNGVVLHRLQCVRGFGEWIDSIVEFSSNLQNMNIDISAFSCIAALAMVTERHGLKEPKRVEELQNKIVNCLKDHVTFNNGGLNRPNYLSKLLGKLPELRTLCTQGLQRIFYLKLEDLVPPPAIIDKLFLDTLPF
In short: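 HepG2 cells transiently transfected with GAL4-UAS reporter units and chimeric NR-Gal4 constructs; chemical exposure 24 h. Reporter mRNA quantified by RT-PCR, fluorescent labelling and capillary electrophoresis; gain of signal fitted relative to DMSO baseline.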

Measured: AC50

NS(=O)(=O)C(F)(F)C(F)(F)C(F)(F)C(F)(F)C(F)(F)C(F)(F)F
inactive: [1] | [2] | [3] | [4] | [5] | [6] | [7] | [8] | [9] | [10] | [11] | [12] | [13] | [14] | [15] | [16] | [17]
active: [16] 19.6 µM

CC1CCCCC1
not listed: [5] | [11] | [15] | [16] | [17] | [19]
inactive: all other assays above

O=C1c2ccccc2C(=O)c2c(Cl)cccc21
active: [12] 4.35 µM
not listed: [5] | [15] | [16] | [17]
inactive: all other assays above

O=C(O)C(F)(F)C(F)(F)C(F)(F)OC(F)(C(F)(F)F)C(F)(F)F
active: [18] 113 µM
not listed: [4] | [5] | [6]
inactive: all other assays above

c1ccc(C[P+](c2ccccc2)(c2ccccc2)c2ccccc2)cc1
active: [18] 55.7 µM
not listed: [3] | [5] | [6] | [15] | [16] | [17]
inactive: all other assays above

C[Si](C)O[Si](C)C
not listed: [5] | [6] | [7] | [15] | [16] | [17] | [19]
inactive: all other assays above

CC(C)C(=O)OCc1ccccc1
not listed: [4] | [5] | [6] | [15] | [16] | [17] | [18] | [19]
inactive: all other assays above

CC1=CCC2C(=O)OC(=O)C2C1 (stereo unspecified)
not listed: [4] | [5] | [6] | [7] | [15] | [16] | [17] | [19]
inactive: all other assays above

CN(C)C(C)(C)CO
not listed: [7] | [11] | [14] | [15] | [16] | [17] | [18]
inactive: all other assays above
